Measured values published in the supplement of paper PMC10600219.
Counter-ions that a name gives are not always drawn. Over roughly 2,800 compounds, “cell viability relative to vehicle” has its median near 0.98; the lowest 2% begin near 0.45. The list comes from a sample in which the lowest values are over-represented; it also holds similar structures and randomly drawn compounds.

system: NCI-H2228 alectinib-DTP; assay: cell viability relative to vehicle (fraction of vehicle); NCI-H2228 is an ALK-positive lung cancer line and DTP means drug-tolerant persister; higher = less growth inhibition; conditions: 100 nM; treatment time 6 days
In short: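 Parental NCI-H2228 cells and drug-tolerant persister cells (made with 1000 nM of a targeted drug for 13 days) were seeded in 384-well plates. The next day, the 3114-agent TargetMol anti-cancer compound library was added at 100 nM, with DMSO as vehicle. After 6 days, ATP was read with the CellTiter-Glo 3D Cell Viability Assay. Each value is cell viability relative to vehicle-treated cells.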

Compared with `CCCCCCCCCC(=O)CC(O)S(=O)(=O)O` (stereo not given) [Sodium houttuyfonate], `N=C(NCCCCCCNC(=N)NC(=N)Nc1ccc(Cl)cc1)NC(=N)Nc1ccc(Cl)cc1` [Chlorhexidine] is higher in cell viability: 1.08 for the first, 1.17 for the second.

Compared with `CC(=O)OC(C)(C)CCC(=O)[C@](C)(O)[C@H]1[C@H](O)C[C@@]2(C)[C@@H]3CC=C4[C@@H](C[C@H](O)[C@@H](O)C4(C)C)[C@]3(C)C(=O)C[C@]12C` [Cucurbitacin IIA], `C[C@H](CC(=O)C[C@@H](C)[C@H]1C[C@H](O)[C@@]2(C)C3=C(C(=O)C[C@]12C)[C@@]1(C)CCC(=O)C(C)(C)[C@@H]1C[C@@H]3O)C(=O)O` [Ganoderic acid A] is lower in cell viability: 1.07 for the first, 1.03 for the second.

Going from `Oc1ccc(C(c2c[nH]c3ccccc23)c2c[nH]c3ccccc23)cc1` to `CN(C)C/C=C/C(=O)Nc1ccc(C(=O)Nc2cccc(Nc3ncc(Cl)c(-c4c[nH]c5ccccc45)n3)c2)cc1`, the cell viability falls from 1.08 to 0.346.

Compared with `C[C@@H]1O[C@@H](O[C@@H]2[C@H](O)[C@@H](O)[C@H](O[C@H]3CC[C@@]4(C)C(CC[C@]5(C)C4C=C[C@]46OC[C@@]7(CCC(C)(C)CC74)[C@@H](O)C[C@]65C)C3(C)C)O[C@@H]2CO[C@@H]2O[C@H](CO)[C@@H](O)[C@H](O)[C@H]2O)[C@H](O)[C@H](O)[C@H]1O` (stereo not given in full) [Saikosaponin C], `CC(C)=CCC[C@](C)(O[C@@H]1O[C@H](CO)[C@@H](O)[C@H](O)[C@H]1O)[C@H]1CC[C@]2(C)[C@@H]1[C@H](O)C[C@@H]1[C@@]3(C)CC[C@H](O)C(C)(C)[C@@H]3[C@@H](O[C@@H]3O[C@H](CO)[C@@H](O)[C@H](O)[C@H]3O[C@@H]3O[C@@H](C)[C@H](O)[C@@H](O)[C@H]3O)C[C@]12C` [Ginsenoside Re] is lower in cell viability: 0.993 for the first, 0.852 for the second.

First: COc1ccc(CC(=O)NC(/N=C(\NC#N)Nc2cccc3ncccc23)C(C)(C)C)cc1OC (stereo not given)
Second: COc1ccc(CCC(=O)O)cc1OC [3,4-Dimethoxyhydrocinnamic acid]
The cell viability of the first is higher: 0.985 for the first, 0.856 for the second.

Going from `Cc1ccc(NC(=S)NNc2c([N+](=O)[O-])cc(C(F)(F)F)cc2[N+](=O)[O-])cc1Cl` to `CCOc1cc2ncc(C#N)c(Nc3ccc(F)c(Cl)c3)c2cc1NC(=O)/C=C/CN(C)C` [Pelitinib], the cell viability falls from 0.982 to 0.507.

Going from `N#CN=C(NCCCCCCOc1ccc(Cl)cc1)Nc1ccncc1` to `N=C(NCCCCCCNC(=N)NC(=N)Nc1ccc(Cl)cc1)NC(=N)Nc1ccc(Cl)cc1` [Chlorhexidine hydrochloride], the cell viability rises from 0.165 to 1.02.

First: C[C@@H]1CC[C@]2(C(=O)O)CC[C@]3(C)C(=CC[C@@H]4[C@@]5(C)CC[C@H](O)[C@@](C)(CO)[C@@H]5CC[C@]43C)[C@@H]2[C@]1(C)O [Rutundic acid]
Second: C=C(C)[C@@H]1CC[C@]2(C(=O)O)CC[C@]3(C)[C@H](CC[C@@H]4[C@@]5(C)CCC(=O)C(C)(C)[C@@H]5CC[C@]43C)[C@@H]12 [Betulonic acid]
The cell viability of the first is lower: 1.02 for the first, 1.08 for the second.

Compared with `CCN(CC)CC(O)CNc1ccc(NCC2CO2)c2c1C(=O)c1ccccc1C2=O` (stereo not given), `COCC[n+]1c2c(n(Cc3cnccn3)c1C)C(=O)c1ccccc1C2=O` is lower in cell viability: 0.831 for the first, 0.0756 for the second.

Compared with `O=C(NCCCn1ccnc1)c1cc(-c2ccco2)on1`, `NNC(=O)c1ccccn1` [2-Picolinyl hydrazide] is lower in cell viability: 1.03 for the first, 1.02 for the second.

Going from `CNC(=O)Nc1cc(Oc2cncc(C)c2)c(-c2ccc(OCC(C)(C)O)nc2)cn1` to `COc1ccc(CNc2nc(N3CCC[C@H]3CO)ncc2C(=O)NCc2ncccn2)cc1Cl` [Avanafil], the cell viability rises from 0.91 to 0.984.

Going from `COc1cc2cc(Oc3ccc4ccc(=O)oc4c3)c(=O)oc2cc1O` [Daphnoretin] to `COc1cc2c3cc1Oc1c(OC)c(OC)cc4c1[C@@H](Cc1ccc(O)c(c1)Oc1ccc(cc1)C[C@@H]3N(C)CC2)N(C)CC4` [Berbamine], the cell viability falls from 1.11 to 1.09.

Going from `CC(C)(NS(=O)(=O)c1ccc2c(Cl)cnc(N=C(N)N)c2c1)C(=O)O` to `CC(=O)Oc1cc(C)c(OC(C)=O)c2ccccc12` [Menadiol Diacetate], the cell viability rises from 1.04 to 1.11.

Going from `CCC(=O)N1CCOc2c(cc(-c3ccc(OC)c(OC)c3)cc2OC[C@H]2CCCN(C)C2)C1` [I-CBP112 hydrochloride] to `COc1ccc(/C(C#N)=C/c2ccc(N3CCC(O)CC3)s2)cc1OC`, the cell viability falls from 0.963 to 0.953.

Going from `Cc1cc(N2C[C@@H](C)N[C@@H](C)C2)ncc1-c1ccc(-c2nc3c(ccn3C)c(=O)[nH]2)cc1` to `C[C@H]1CNC(=O)c2cnn3ccc(nc23)N[C@H](C)c2cc(F)ccc2O1`, the cell viability rises from 0.757 to 0.904.

First: CC(C)C[C@H](NC(=O)CNC(=O)c1cc(Cl)ccc1Cl)B(O)O [Ixazomib]
Second: CC(C)C[C@H](NC(=O)CNC(=O)c1cc(Cl)ccc1Cl)B1OC(=O)C(CC(=O)O)(CC(=O)O)O1
The cell viability of the first is lower: 0.28 for the first, 0.342 for the second.

Going from `C[C@H](NC(=O)CNC(=O)c1cccc(Cl)c1)c1ccccc1` to `Clc1ccc(NN=C(c2ccccc2)c2ccccn2)nc1`, the cell viability falls from 0.957 to 0.74.

Compared with `CCCC(C)NC(=O)c1ccc(Cl)c(Cl)c1` (stereo not given), `Cc1cc(C(=O)Nc2nc3cccc(Cl)c3n2[C@@H]2CCCCN(C(=O)/C=C/CN(C)C)C2)ccn1` [Nazartinib] is lower in cell viability: 1.07 for the first, 0.907 for the second.

Going from `NC(=O)c1nc(-c2c(F)cccc2Cl)oc1Nc1ccc(C(=O)N2CCOCC2)cc1` to `CN(C)C/C=C/C(=O)Nc1ccc(C(=O)N2CCC[C@@H](Nc3ncc(Cl)c(-c4c[nH]c5ccccc45)n3)C2)cc1`, the cell viability falls from 0.929 to 0.437.

Going from `O=C(Nc1ccc(C(O)(C(F)(F)F)C(F)(F)F)cc1)c1ccc(C(F)(F)F)cc1` to `CC1=C(C(=O)Nc2ccc3[nH]ncc3c2)C(c2ccc(F)cc2)NC(=O)N1` (stereo not given), the cell viability rises from 0.963 to 1.09.

Going from `CN(C)C(=S)NN=C(c1ccccn1)c1ccccn1` to `Cc1cc(NC(=O)c2cccc(NC(=O)/C=C/CN(C)C)c2)ccc1Nc1nccc(-c2cccnc2)n1`, the cell viability rises from 0.45 to 0.841.

Compared with `CN1CCN(c2ccc(-c3ccncc3-c3cc(F)c(O)c(F)c3)cc2)CC1`, `COc1cc(N2CCC(N3CCN(C)CC3)CC2)ccc1Nc1ncc(Cl)c(-c2c[nH]c3ccccc23)n1` is lower in cell viability: 1.11 for the first, 0.893 for the second.

For `CCc1cnn2c(NCc3ccc[n+]([O-])c3)cc(N3CCCC[C@H]3CCO)nc12` [Dinaciclib], the cell viability was 0.17.
